Unmarked numbers belong to inactive results. Activity calls are given as the source filed them.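 The calls were made as follows: active = GFP response above 150% of the DMSO control; inconclusive = Under 70 cell events counted for a yeast strain; inactive = the rest.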
assay: yeast TOR pathway CIT2-GFP reporter retest – flow cytometry, third cherry pick, single plex, confirmation (AID 504340);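 also: median GFP fluorescence over all cells with no mother versus daughter split; sample signal as a ratio to the plate DMSO mean so 100% equals DMSO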; settings: S. cerevisiae CIT2-GFP strain, 3 h, at 10 µM, stronger effect = higher value

For CNc1nc(N)c([N+](=O)[O-])c(Nc2cccc(Cl)c2)n1, the GFP response vs DMSO was 480% (active).
With CNc1nc(N)c([N+](=O)[O-])c(Nc2ccccc2OC)n1 the GFP response vs DMSO was 168% (active).
In the case of CC1=CN2C(=N)/C(=C/c3ccc([N+](=O)[O-])o3)C(=O)N=C2S1, the GFP response vs DMSO is reported as 1030% (active).

Going from C[n+]1cccc2c(Br)ccc([O-])c21 to CS(=O)(=O)Oc1ccc(Br)c2cccnc12, the GFP response vs DMSO rises from 97.7% to 103%.

Compared with CCC(C)Nc1nc(N)c([N+](=O)[O-])c(Nc2cc(OC)ccc2OC)n1 (centres undefined), COCCCNc1nc(N)c([N+](=O)[O-])c(Nc2ccccc2OC)n1 is higher in GFP response vs DMSO: 101% for the first, 107% for the second.

Going from O=C(Nc1ccc(-c2nc3ccccc3o2)cc1)c1cccnc1 to Cc1ccc2nc(-c3ccc(NC(=O)c4cccnc4)cc3)oc2c1, the GFP response vs DMSO rises from 96.1% to 104%.

First: CC(=O)C(CC(=O)N1CCCC1)C(=O)Nc1ccc(Cl)cc1 (centres undefined)
Second: CC(=O)CC(=O)Nc1ccc(C(N)=O)cc1
The GFP response vs DMSO of the first is higher: 109% for the first, 106% for the second.

Compared with Cc1ccc2c(Cl)cc(Cl)c(O)c2n1, Cc1ccc2c(Cl)cc(Cl)c(OCC(=O)O)c2n1 is lower in GFP response vs DMSO: 138% for the first, 109% for the second.

Compared with Cc1cc(C)c2ccc(C(=O)O)nc2c1O, Cc1cc(C)c2ccc(N)nc2c1O is higher in GFP response vs DMSO: 88% for the first, 99.3% for the second.

Compared with COC1=C/C(=C/c2c(N)n3cc(C)sc3nc2=O)C=CC1=O, COc1ccc(OC)c2c(=O)cc(C(=O)O)[nH]c12 is lower in GFP response vs DMSO: 124% for the first, 111% for the second.

Going from CNc1cccc2c1C(=O)c1ccccc1C2=O to Nc1ccc(O)c2c1C(=O)c1ccccc1C2=O, the GFP response vs DMSO rises from 104% to 107%.

First: CCCOCc1ccc(O)c2ncccc12
Second: Cc1ccc2c(C)ccc(O)c2n1
The GFP response vs DMSO of the first is lower: 104% for the first, 106% for the second.

Compared with CCC(=O)Nn1cnc2c(c1=O)C1(CCCCC1)Cc1ccccc1-2, CC(=O)Nn1cnc2c(c1=O)C1(CCCCC1)Cc1ccccc1-2 is higher in GFP response vs DMSO: 99.3% for the first, 112% for the second.

C/C(=N\NC(=O)c1ccccc1)c1ccccc1F and O=C(N/N=C/c1ccccc1F)c1cccc2ccccc12 are the same in GFP response vs DMSO: 104% for the first, 104% for the second.

Compared with COc1ccc(OC)c2c(C)cc(C)nc12, COc1ccccc1-c1cc(C(F)(F)F)nc(S(C)(=O)=O)n1 is higher in GFP response vs DMSO: 99.3% for the first, 106% for the second.

First: COc1ccc(N/C(C)=C/C(=O)c2ccccc2)cc1
Second: COc1ccc(N/C=C/C(=O)c2ccc(Cl)cc2)cc1
The GFP response vs DMSO of the first is lower: 94.5% for the first, 107% for the second.

Compared with O=C(Nc1ccccc1)O/N=C1/CCCc2occc21, O=C(Nc1ccccc1)ON=C1c2ccccc2-c2ccccc21 is higher in GFP response vs DMSO: 103% for the first, 112% for the second.

First: O=C(O)c1ccc(C=NNC(=O)c2cccc3ccccc23)cc1
Second: C/C(=N\NC(=O)c1cccc2ccccc12)c1cccnc1
The GFP response vs DMSO of the first is higher: 106% for the first, 91.2% for the second.

First: CN1CCN(C(=O)c2cc(COc3ccc(F)cc3Cl)on2)CC1c1ccccc1 (centres undefined)
Second: O=C(Nc1cccc(Cl)c1)ON=C1c2ccccc2-c2ccccc21
The GFP response vs DMSO of the first is higher: 106% for the first, 101% for the second.

Going from COc1ccccc1Nc1nc(NCCO)nc(N)c1[N+](=O)[O-] to Cc1nc(Nc2ccc(Br)cc2Br)c([N+](=O)[O-])c(=O)[nH]1, the GFP response vs DMSO falls from 111% to 103%.

First: C=CCNc1ncnc2ccccc12
Second: FC(F)Oc1cccc2cccnc12
The GFP response vs DMSO of the first is higher: 103% for the first, 97.7% for the second.
